The record followed here is PubChem BioAssay (NCI).

Each structure is given as a SMILES string. The panel holds about 83,000 compounds, 20% with a hit somewhere; the sample as a whole holds those more often.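 The endpoint reported here, percent growth, reads 100 for growth as untreated, 0 for no net growth and -100 for all cells dead.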 A number with no mark means an inactive call. Active and inactive are the calls of the source. Rule for the calls: active = growth percent below 10; inactive = the rest.

Some test systems named below: NCI-H23 lung; NCI-H226 lung; NCI-H322M lung; HOP-62 NSCLC; NCI-H460 lung; HOP-92 NSCLC; NCI-H522 lung; A549/ATCC NSCLC; 786-0 renal; COLO 205 colon.
Common to all, as to test: NCI-60 one-dose screen, 48 h (100 = growth as untreated, 0 = no growth, -100 = all killed)
Settings in all cases: 10 µM unless noted

As for `Cn1cc(-c2ccc3ncc(-c4ccc(CC(=O)Nc5cc(C(C)(C)C)nn5C)cc4)cc3c2)cn1`, the growth with NCI-H23 lung is 7.05% [30 µM] (active); with NCI-H226 lung, 11.5% [30 µM]; with NCI-H322M lung it was 15% [30 µM]; in the test on HOP-62 NSCLC it was 17.6% [30 µM]; in the test with NCI-H460 lung, 8.3% [30 µM] (active); in the test on HOP-92 NSCLC, 31.6% [30 µM]. For the same compound, the growth in the test with NCI-H522 lung was -2.49% [30 µM] (active); in the test on A549/ATCC NSCLC, 17.8% [30 µM]; in the test with 786-0 renal it was 39.6% [30 µM]; in the test with COLO 205 colon, 5.26% [30 µM] (active).

On to `COc1ccc(C(=O)/C=C/c2cc3c(c(OC)c2)OCC(=O)N3)cc1`, for which the growth was 58.5% with NCI-H23 lung; 87.6% in the test with NCI-H226 lung; 87.8% in the test with NCI-H322M lung; 87.4% in the test on HOP-62 NSCLC; 9.81% (active) with NCI-H460 lung; 39.5% with HOP-92 NSCLC. The growth was 46.4% with NCI-H522 lung, 78% in the test with A549/ATCC NSCLC, 14.5% in the test on 786-0 renal and 77% with COLO 205 colon.

For `O=C(O)C1C[C@](O)(c2ccc(F)cc2)[C@@H](c2ccc(F)cc2)O1` (stereo not given in full), the growth in the test with NCI-H23 lung was 91.4%; in the test with NCI-H226 lung, 122%; with NCI-H322M lung, 121%; in the test with HOP-62 NSCLC, 90.3%; with NCI-H460 lung it was 101%; in the test with HOP-92 NSCLC, 78.2%. Also, the growth was 91.5% in the test on NCI-H522 lung, 112% in the test with A549/ATCC NSCLC, 95.6% in the test with 786-0 renal and 110% with COLO 205 colon.

Take `O[C@H]1CO[C@H]2[C@@H]1OC[C@@H]2Oc1ccc(Nc2nc(Nc3ccc(F)c(Cl)c3)ncc2F)cc1Cl`: the growth is 101% in the test with NCI-H23 lung; 96.9% with NCI-H226 lung; 101% with NCI-H322M lung; 118% in the test with HOP-62 NSCLC; 106% in the test with NCI-H460 lung; 101% in the test with HOP-92 NSCLC. Also, the growth is 98.4% in the test with NCI-H522 lung, 102% in the test with A549/ATCC NSCLC, 97.7% in the test on 786-0 renal and 116% with COLO 205 colon.

On to `O=C1/C(=C/c2ccc([N+](=O)[O-])cc2)COc2ccc(O)c(O)c21`, for which the growth in the test on NCI-H23 lung is 11.1%; with NCI-H226 lung, 50.9%; in the test on NCI-H322M lung, 42.7%; in the test on HOP-62 NSCLC, 4.16% (active); in the test on NCI-H460 lung it was -17.2% (active); with HOP-92 NSCLC it was -4.37% (active). For the same compound, the growth was -52.7% (active) with NCI-H522 lung, 34.5% in the test on A549/ATCC NSCLC, -60.5% (active) with 786-0 renal and 16.3% with COLO 205 colon.

With `N#Cc1c(N)nc2c(nnn2-c2cccc(C(F)(F)F)c2)c1N`, the growth was 86.6% with NCI-H23 lung; 92.4% with NCI-H226 lung; 89.8% in the test on NCI-H322M lung; 80.5% with HOP-62 NSCLC; 95.9% in the test with NCI-H460 lung; 77.6% with HOP-92 NSCLC. Also, the growth in the test on NCI-H522 lung is 75.2%; in the test on A549/ATCC NSCLC, 78%; in the test on 786-0 renal it was 101%; in the test on COLO 205 colon it was 104%.

Regarding `CCCCOc1nc2ccc(Cl)cc2cc1/C=C/C(=O)/C=C1/CC(c2cc3cc(Cl)ccc3nc2OCCCC)Nc2ccccc2N1` (stereo not given), the growth is 87.2% in the test with NCI-H23 lung; 90.8% with NCI-H226 lung; 103% in the test with NCI-H322M lung; 94.8% in the test on HOP-62 NSCLC; 85% in the test with NCI-H460 lung; 77.3% in the test with HOP-92 NSCLC. The growth in the test with NCI-H522 lung is 90.4%; in the test with A549/ATCC NSCLC, 94.2%; with 786-0 renal, 99.1%; in the test with COLO 205 colon, 90.9%.

`O=[N+]([O-])c1ccc2[nH]cc(-c3c4ccsc4cc4[nH]c5ccc([N+](=O)[O-])cc5c34)c2c1`: the growth with NCI-H23 lung was 7.93% (active); in the test on NCI-H226 lung, -9.9% (active); with NCI-H322M lung, 20.4%; in the test on HOP-62 NSCLC, 10.8%; with NCI-H460 lung, 4.39% (active); in the test on HOP-92 NSCLC, 26.8%. Besides, the growth was -22.9% (active) with NCI-H522 lung, 5.78% (active) in the test with A549/ATCC NSCLC, -44% (active) with 786-0 renal and -50.3% (active) in the test on COLO 205 colon.

For `NS(=O)(=O)c1cn(-c2ncnc3nc[nH]c23)ccc1=O`, the growth in the test on NCI-H23 lung is 94.2%; in the test with NCI-H226 lung, 78%; in the test on NCI-H322M lung it was 94.5%; in the test with HOP-62 NSCLC it was 94.9%; in the test on NCI-H460 lung, 112%; in the test on HOP-92 NSCLC, 82.7%. The growth with NCI-H522 lung is 51.2%; in the test on A549/ATCC NSCLC, 36%; with 786-0 renal, 96.9%; in the test on COLO 205 colon, 100%.

As to `Cc1ccc(-n2nnc(C3=NCCc4c3[nH]c3ccc(Cl)cc43)c2C)cc1`, the growth is 80.6% in the test with NCI-H23 lung; 76.2% in the test with NCI-H226 lung; 85% with NCI-H322M lung; 72.2% in the test on HOP-62 NSCLC; 72.5% in the test on NCI-H460 lung; 76.4% in the test with HOP-92 NSCLC. Moreover, the growth with NCI-H522 lung is 30.9%; with A549/ATCC NSCLC, 41.3%; in the test with 786-0 renal, 78.2%; in the test with COLO 205 colon, 101%.

As to `CC(=O)NCC(=O)Nc1ccc(-c2nnc3ccccn23)nc1.CC(=O)NCC(=O)Nc1ccc(-c2nnc3ccccn23)nc1.[Pt+2]`, the growth in the test on NCI-H23 lung was 99.4%; in the test with NCI-H226 lung, 110%; with NCI-H322M lung it was 112%; in the test with HOP-62 NSCLC, 101%; with NCI-H460 lung, 99.6%; with HOP-92 NSCLC, 119%. For the same compound, the growth in the test with NCI-H522 lung was 83.6%; in the test with A549/ATCC NSCLC, 85%; in the test with 786-0 renal, 107%; in the test on COLO 205 colon it was 111%.

As for `COC1=CC(c2ccc[nH]2)=N/C1=C\c1[nH]c(C)c(C(=O)OCCn2cc(CCC[C@@H]3Cc4cc(O)ccc4C4CC[C@]5(C)[C@@H](O)CC[C@H]5C43)nn2)c1C` (stereo not given in full), the growth is 80.8% in the test with NCI-H23 lung; 85.7% in the test on NCI-H226 lung; 82% in the test on NCI-H322M lung; 88.6% with HOP-62 NSCLC; 53.3% in the test with NCI-H460 lung; 67.8% with HOP-92 NSCLC. The growth in the test with NCI-H522 lung was 92.1%; in the test with A549/ATCC NSCLC it was 82.2%; in the test with 786-0 renal, 62.5%; in the test with COLO 205 colon, 80.5%.

Take `CCOC(=O)c1nnn(-c2ccccc2)c1C1=CN(C)CCC1`: the growth with NCI-H23 lung is 92.8%; in the test with NCI-H226 lung it was 102%; in the test with NCI-H322M lung it was 95.8%; in the test with HOP-62 NSCLC, 99.6%; in the test on NCI-H460 lung, 104%; with HOP-92 NSCLC, 108%. Moreover, the growth was 86.7% in the test with NCI-H522 lung, 99.6% in the test on A549/ATCC NSCLC, 97.3% with 786-0 renal and 113% with COLO 205 colon.
